Test results reported in PubChem BioAssay (NCATS).
Results filed as inconclusive are left out. The source made the active and inactive calls. Unless noted, calls follow the shape of the dose curve; as a rule, active = well fitted curve in either direction with a large enough effect (not every such curve was filed as active); inconclusive = small, poorly fitted or top-dose-only effect, or another doubt; inactive = flat fitted curve, though single readings scatter.

Experiments:
[1] = molecular target: Lysosomal acid glucosylceramidase (Homo sapiens) (UniProt P04062); experiment: Glucocerebrosidase-p2 (AID 348; in the data active = potency below about 10 µM; also: potency is read from the fitted curve at half-maximal effect); details: purified GBA, blue fluorogenic substrate, 40 min
Lysosomal acid glucosylceramidase (Homo sapiens), sequence (P04062 whole entry, looked up): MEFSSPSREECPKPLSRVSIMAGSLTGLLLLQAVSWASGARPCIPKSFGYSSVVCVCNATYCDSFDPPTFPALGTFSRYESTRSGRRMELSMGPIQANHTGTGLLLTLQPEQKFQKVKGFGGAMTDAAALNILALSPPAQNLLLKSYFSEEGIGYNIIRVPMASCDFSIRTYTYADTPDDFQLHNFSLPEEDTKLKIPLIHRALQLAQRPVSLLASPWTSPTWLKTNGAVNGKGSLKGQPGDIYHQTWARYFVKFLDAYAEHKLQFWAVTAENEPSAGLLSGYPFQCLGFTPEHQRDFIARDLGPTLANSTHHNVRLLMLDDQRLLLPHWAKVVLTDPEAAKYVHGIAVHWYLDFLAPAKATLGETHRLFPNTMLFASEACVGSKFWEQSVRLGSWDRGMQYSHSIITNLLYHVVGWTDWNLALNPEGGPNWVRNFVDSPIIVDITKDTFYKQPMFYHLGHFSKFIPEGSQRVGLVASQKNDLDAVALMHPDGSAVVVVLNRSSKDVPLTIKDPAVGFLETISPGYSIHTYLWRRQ
Procedure, shortened: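 Normal human glucocerebrosidase (0.2 nM) with blue fluorogenic substrate (80 uM final) in citrate/phosphate pH 5.9 with 10mM sodium taurocholate, 0.01% tween-20; 40 min RT, NaOH/glycine stop; fluorescence Ex 365/Em 440; AC50 from a titration from 0.6 nM upwards.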

[2] = AP1 Signaling Pathway (AID 357); details: ME-180 AP-1-bla reporter, EGF-induced, beta-lactamase ratio, 5 h; at 7.69 µM (top of the series) unless noted;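 also: ME-180 reporter cells stimulated with EGF at its EC50 level; % is scaled to controls: 0 for no effect and ±100 for the full control effect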
Procedure, shortened: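 Read-out was the 460nm/530nm emission ratio (excitation 405nm) after CCF4 loading for 2.5 hours at room temperature. Cells carried an AP-1-driven beta-lactamase reporter, were stimulated with EC50 EGF plus compound for 5 hours, and AC50 values came from titrations.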

[3] = molecular target: Cytochrome P450 1A2 (Homo sapiens) (UniProt P05177); experiment: p450-cyp1a2 (AID 410; calls by dose curve; also: potency is read from the fitted curve at half-maximal effect;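 as to activity change, negative = inhibition: -100% = full effect of reference inhibitor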); details: recombinant CYP1A2, luciferin-ME demethylation, luminescence; series mostly up to 11.4 µM
Cytochrome P450 1A2 (Homo sapiens), sequence (P05177 whole entry, looked up): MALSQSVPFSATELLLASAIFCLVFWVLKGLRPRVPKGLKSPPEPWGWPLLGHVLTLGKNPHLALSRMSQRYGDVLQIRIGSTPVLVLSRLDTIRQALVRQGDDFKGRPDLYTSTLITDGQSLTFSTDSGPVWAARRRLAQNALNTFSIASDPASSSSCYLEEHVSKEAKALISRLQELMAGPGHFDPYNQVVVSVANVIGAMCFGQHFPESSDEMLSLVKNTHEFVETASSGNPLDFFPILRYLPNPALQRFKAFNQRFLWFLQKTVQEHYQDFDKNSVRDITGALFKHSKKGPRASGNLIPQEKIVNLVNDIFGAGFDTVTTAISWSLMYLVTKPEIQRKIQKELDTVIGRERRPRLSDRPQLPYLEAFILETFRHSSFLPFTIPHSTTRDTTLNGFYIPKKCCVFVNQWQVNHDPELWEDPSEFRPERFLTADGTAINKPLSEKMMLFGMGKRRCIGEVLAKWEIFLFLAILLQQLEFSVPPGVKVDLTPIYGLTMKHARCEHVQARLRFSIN
Procedure, shortened: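 Luminescent demethylation readout: Luciferin-ME (100uM, equal to Km) turned over by 20nM CYP1A2 for 60 min at room temperature after NADPH regeneration addition, following 10 min compound preincubation. Normalization used 57 uM furafylline as full inhibition.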

[4] = Stat Signaling Pathway (AID 446); details: ME-180 SIE beta-lactamase reporter, IL-6 stimulated, 5 h; at 7.69 µM (top of the series) unless noted;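 also: ME-180 cervical cancer cells given 40 pM IL-6 alongside compound; SIE-controlled beta-lactamase reporter measured as 460/530 nm FRET emission ratio; % is scaled to controls: 0 for no effect and ±100 for the full control effect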
Procedure, shortened: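 Overnight-plated ME-180 cells bearing a STAT Inducible Element beta-lactamase reporter; 5 h co-exposure to compound and 40 pM IL-6; values normalized to 300 pM IL-6 and 125 nM JAK inhibitor controls.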

[5] = molecular target: Glucocorticoid receptor (Homo sapiens) (UniProt P04150); experiment: GR-GFP Redistribution (AID 450;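 active = compounds whose dose series gives a full or clear partial fitted curve of increased nuclear translocation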; also: potency is read from the fitted curve at half-maximal effect); details: U2OS GR-GFP nuclear translocation, laser cytometry, 2 h
Glucocorticoid receptor (Homo sapiens), sequence (P04150 whole entry, looked up, the tested form may be a part): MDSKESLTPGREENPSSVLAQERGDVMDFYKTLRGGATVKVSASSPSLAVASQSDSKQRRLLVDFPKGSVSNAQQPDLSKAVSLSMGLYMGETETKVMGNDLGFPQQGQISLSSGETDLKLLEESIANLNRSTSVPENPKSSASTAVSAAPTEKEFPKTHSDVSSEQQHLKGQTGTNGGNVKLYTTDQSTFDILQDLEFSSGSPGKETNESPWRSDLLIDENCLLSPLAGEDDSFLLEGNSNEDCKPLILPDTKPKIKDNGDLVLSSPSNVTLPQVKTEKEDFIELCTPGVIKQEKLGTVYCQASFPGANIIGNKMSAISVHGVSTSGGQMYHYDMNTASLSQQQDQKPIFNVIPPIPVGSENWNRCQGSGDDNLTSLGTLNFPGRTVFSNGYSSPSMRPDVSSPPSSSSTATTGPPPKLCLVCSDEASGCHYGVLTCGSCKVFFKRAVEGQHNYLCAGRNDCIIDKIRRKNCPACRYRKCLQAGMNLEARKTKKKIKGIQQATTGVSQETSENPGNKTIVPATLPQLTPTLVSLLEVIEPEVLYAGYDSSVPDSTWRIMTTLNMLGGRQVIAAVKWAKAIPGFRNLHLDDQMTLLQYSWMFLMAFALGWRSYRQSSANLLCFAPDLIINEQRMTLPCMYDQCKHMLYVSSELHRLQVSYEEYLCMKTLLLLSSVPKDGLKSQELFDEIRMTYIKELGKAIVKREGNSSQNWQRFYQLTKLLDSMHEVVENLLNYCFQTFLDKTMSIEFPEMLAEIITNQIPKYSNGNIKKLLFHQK

[6] = molecular target: Glucocorticoid receptor (Homo sapiens) (UniProt P04150); experiment: GR-EFC Redistribution (AID 451; calls by dose curve; also: potency is read from the fitted curve at half-maximal effect); details: CHO-K1 GR-EFC translocation, beta-gal luminescence, 2 h
Procedure, shortened: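 Translocation of GR-ED fusion to nuclear EA restores b-gal, read by luminescence after 1 h room-temperature detection. Engineered CHO-K1 biosensor cells, 1,000/well, exposed 2 h at 37 C to titrations up to 46 uM final.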

[7] = molecular target: Mitogen-activated protein kinase 10 (Mus musculus) (UniProt Q61831); experiment: JNK3 AlphaScreen Assay (AID 530); details: JNK3 lysate, c-Jun phosphorylation; series mostly up to 11.4 µM;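 also: kinase came from lysate of stimulated human HepG2 cells; signal reports phosphorylation of biotinylated GST-cJun 1-79 at Ser73 with 10 µM ATP; % is scaled to controls: 0 for no effect and ±100 for the full control effect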
Procedure, shortened: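 qHTS titrations with 15 min compound pre-incubation before adding ATP (10 uM final). Read-out: AlphaScreen of Ser73-phosphorylated biotin-GST-cJun using HepG2 lysate JNK3 activated by IL-1β and TNFα.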

[8] = molecular target: 3',5'-cyclic-AMP phosphodiesterase 4B (Homo sapiens) (UniProt Q07343); experiment: qHTS Assay for Inhibitors of PDE-IV (AID 607; active = well fitted activation curve with a large enough effect in the main read-out, with a control signal flat, not every such curve was filed as active; also: % of control where 0% means no effect); details: HEK293 ACTOne CNG channel cells, membrane potential fluorescence; series mostly up to 22.9 µM
3',5'-cyclic-AMP phosphodiesterase 4B (Homo sapiens), sequence (Q07343 whole entry, looked up): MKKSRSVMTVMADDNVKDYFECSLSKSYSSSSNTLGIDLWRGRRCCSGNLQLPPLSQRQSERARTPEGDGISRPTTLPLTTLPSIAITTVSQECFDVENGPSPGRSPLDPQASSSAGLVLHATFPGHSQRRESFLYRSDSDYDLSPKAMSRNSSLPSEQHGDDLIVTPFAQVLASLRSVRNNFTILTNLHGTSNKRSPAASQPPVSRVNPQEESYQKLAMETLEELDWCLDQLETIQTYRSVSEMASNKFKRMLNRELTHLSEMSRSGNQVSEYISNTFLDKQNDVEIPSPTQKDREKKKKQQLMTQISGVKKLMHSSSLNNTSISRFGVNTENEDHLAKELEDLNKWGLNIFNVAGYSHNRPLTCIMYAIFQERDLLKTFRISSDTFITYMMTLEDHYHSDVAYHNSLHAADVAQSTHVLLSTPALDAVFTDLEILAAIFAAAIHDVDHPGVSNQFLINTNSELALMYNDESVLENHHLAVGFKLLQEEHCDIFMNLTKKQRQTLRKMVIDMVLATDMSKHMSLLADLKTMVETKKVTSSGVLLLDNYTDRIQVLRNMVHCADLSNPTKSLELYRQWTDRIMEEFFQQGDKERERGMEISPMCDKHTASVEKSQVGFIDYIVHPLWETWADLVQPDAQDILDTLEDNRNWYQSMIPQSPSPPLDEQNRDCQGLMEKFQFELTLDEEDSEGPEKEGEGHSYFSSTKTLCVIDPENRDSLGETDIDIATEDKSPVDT
Procedure, shortened: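 Live HEK293 cells with a modified cyclic nucleotide-gated (CNG) channel report intracellular cAMP via membrane-potential dye fluorescence (ex 535/em 590 nm). Endogenous PDE-IV was targeted. Compounds were tested at up to 22.9 uM final; RO 20-1724 100 uM served as control.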

[9] = NFAT Signaling Pathway (AID 444); details: Jurkat NFAT-bla M1, carbachol, beta-lactamase ratio, 5 h; at 7.69 µM (top of the series) unless noted;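 also: carbachol stimulus at about its EC50 of 1 µM final; % is scaled to controls: 0 for no effect and ±100 for the full control effect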
Procedure, shortened: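 Read-out: CCF4 FRET ratio (460 nm/530 nm) after 1 h RT dye loading, used for %activity and AC50 from titration series. Cells: Jurkat NFAT-β-lactamase/M1 line, treated with compound plus 1 uM carbachol for 5 h, 37 °C.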

[10] = qHTS Assay for Identification of Small Molecule Agonists for Hypoxia Response Element Signaling Pathway (AID 914; active = well fitted activation curve with a large enough effect in the signal ratio, with a control signal flat, not every such curve was filed as active; the % refers to the signal ratio; also: % of control where 0% means no effect); details: ME-180 (cervical carcinoma) HRE-bla reporter, beta-lactamase ratio, CoCl2, 17 h; activation: active compounds read high
Procedure, shortened: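 Compounds in a titration series were added to ME-180 reporter cells alongside an EC50 level of CoCl2. After 17 hours, beta-lactamase activity was read as the 460nm/530nm emission ratio of CCF4, giving AC50 values.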

[11] = molecular target: Cytochrome P450 3A4 (Homo sapiens) (UniProt P08684); experiment: qHTS Assay for Activators of Cytochrome P450 3A4 (AID 885; active = well fitted curve in the direction sought with a large enough effect; an effect the other way counts as inactive or inconclusive; also: nearly all actives have a fitted effect of over 65% in size); details: recombinant CYP3A4, Luciferin-PPXE luminescence, 60 min; series mostly up to 11.4 µM
Cytochrome P450 3A4 (Homo sapiens), sequence (P08684 whole entry, looked up): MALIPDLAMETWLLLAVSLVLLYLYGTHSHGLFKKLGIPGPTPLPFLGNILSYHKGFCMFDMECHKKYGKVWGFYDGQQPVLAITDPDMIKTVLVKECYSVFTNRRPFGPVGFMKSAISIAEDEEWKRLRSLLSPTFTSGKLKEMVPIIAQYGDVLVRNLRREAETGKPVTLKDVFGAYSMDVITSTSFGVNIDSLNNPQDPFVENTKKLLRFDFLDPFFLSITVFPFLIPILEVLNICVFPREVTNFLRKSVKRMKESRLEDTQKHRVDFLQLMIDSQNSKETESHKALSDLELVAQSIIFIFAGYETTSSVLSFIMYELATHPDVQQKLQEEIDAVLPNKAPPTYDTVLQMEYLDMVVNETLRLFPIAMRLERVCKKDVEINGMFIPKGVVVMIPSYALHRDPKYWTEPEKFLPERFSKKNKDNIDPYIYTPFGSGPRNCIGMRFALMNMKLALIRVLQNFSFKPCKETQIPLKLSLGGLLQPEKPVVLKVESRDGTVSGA
Procedure, shortened: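 Using 20nM recombinant human CYP3A4 in potassium phosphate (200mM), substrate Luciferin-PPXE at 25uM, luminescent luciferin detection followed a 60-min RT NADPH reaction; data scaled to 57 uM ketoconazole.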

[12] = molecular target: Cytochrome P450 2C19 (Homo sapiens) (UniProt P33261); experiment: qHTS Assay for Inhibitors and Substrates of Cytochrome P450 2C19 (AID 899; active = well fitted curve in the direction sought with a large enough effect; an effect the other way counts as inactive or inconclusive; also: potency is read from the fitted curve at half-maximal effect; nearly all actives have a fitted effect of over 60% in size); details: recombinant CYP2C19, luciferin-H EGE luminescence; series mostly up to 11.4 µM
Cytochrome P450 2C19 (Homo sapiens), sequence (P33261 whole entry, looked up): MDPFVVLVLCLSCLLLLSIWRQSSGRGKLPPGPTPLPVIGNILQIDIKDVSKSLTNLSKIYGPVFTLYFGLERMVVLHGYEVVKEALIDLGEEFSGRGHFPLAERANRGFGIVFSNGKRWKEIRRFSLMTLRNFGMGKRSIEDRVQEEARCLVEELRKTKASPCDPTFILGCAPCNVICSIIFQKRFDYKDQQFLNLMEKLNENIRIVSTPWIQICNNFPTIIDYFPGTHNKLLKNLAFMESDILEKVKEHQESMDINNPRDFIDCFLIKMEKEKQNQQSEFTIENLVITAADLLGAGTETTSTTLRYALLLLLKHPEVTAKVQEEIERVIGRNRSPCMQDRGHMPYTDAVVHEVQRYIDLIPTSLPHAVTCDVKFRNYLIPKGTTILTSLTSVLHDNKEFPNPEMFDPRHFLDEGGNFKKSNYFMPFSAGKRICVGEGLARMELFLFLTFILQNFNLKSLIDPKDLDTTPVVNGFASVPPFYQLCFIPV
Procedure, shortened: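 Luminescence readout of luciferin formed from 10uM Luciferin-H EGE (KM level) by 5 nM CYP2C19 in 50mM KPO4. 60 min NADPH-driven reaction at 37C after 10 min compound preincubation; data scaled to 57uM ketoconazole inhibition.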

[13] = molecular target: Cytochrome P450 2D6 (Homo sapiens) (UniProt P10635); experiment: qHTS Assay for Inhibitors and Substrates of Cytochrome P450 2D6 (AID 891; active = well fitted curve in the direction sought with a large enough effect; an effect the other way counts as inactive or inconclusive; also: potency is read from the fitted curve at half-maximal effect; nearly all actives have a fitted effect of over 60% in size); details: recombinant CYP2D6, luciferin-ME EGE luminescence; series mostly up to 11.4 µM
Cytochrome P450 2D6 (Homo sapiens), sequence (P10635 whole entry, looked up): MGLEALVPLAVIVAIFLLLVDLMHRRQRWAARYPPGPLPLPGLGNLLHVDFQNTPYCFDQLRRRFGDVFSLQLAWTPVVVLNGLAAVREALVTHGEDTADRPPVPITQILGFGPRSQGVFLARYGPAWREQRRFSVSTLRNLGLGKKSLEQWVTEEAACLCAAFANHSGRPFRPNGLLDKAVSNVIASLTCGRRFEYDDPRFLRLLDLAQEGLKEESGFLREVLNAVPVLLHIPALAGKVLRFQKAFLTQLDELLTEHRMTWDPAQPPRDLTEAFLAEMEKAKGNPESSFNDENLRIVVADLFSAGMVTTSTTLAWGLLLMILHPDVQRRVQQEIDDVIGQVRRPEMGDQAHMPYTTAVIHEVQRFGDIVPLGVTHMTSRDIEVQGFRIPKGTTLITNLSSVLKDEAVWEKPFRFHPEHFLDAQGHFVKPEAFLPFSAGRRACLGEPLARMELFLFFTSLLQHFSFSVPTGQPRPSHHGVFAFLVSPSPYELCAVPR
Procedure, shortened: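 Luminescent read-out of luciferin formed by 5 nM human CYP2D6 demethylating 30 uM Luciferin-ME EGE (Km level) over 60 min at room temperature after NADPH regeneration addition. Data normalized to full inhibition by 1.43 uM quinidine.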

[14] = molecular target: ATP-dependent 6-phosphofructokinase (Trypanosoma brucei brucei) (UniProt O15648); experiment: qHTS Assay to Find Inhibitors of T. brucei phosphofructokinase: hit validation (AID 492961; active = well fitted curve in the direction sought with a large enough effect; an effect the other way counts as inactive or inconclusive); details: T. brucei PFK, ADP-Glo luminescence; series mostly up to 51.4 µM
ATP-dependent 6-phosphofructokinase (Trypanosoma brucei brucei), sequence (O15648 whole entry, looked up): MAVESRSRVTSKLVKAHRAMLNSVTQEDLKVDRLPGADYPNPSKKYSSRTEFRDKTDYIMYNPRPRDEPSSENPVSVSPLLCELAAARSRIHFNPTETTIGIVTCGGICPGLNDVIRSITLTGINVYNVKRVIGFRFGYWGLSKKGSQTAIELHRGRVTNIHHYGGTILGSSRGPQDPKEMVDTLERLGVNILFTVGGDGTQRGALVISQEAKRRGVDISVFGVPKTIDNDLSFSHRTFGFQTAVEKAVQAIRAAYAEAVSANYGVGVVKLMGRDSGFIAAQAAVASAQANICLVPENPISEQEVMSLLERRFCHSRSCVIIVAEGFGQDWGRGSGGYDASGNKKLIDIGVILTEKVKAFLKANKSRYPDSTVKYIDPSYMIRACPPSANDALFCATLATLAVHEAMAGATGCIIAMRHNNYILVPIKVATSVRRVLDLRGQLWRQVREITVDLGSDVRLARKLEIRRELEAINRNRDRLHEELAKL
Procedure, shortened: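 ADP-Glo luminescence read-out of ADP formed by 1.25 nM PFK from 0.1 mM ATP and 0.5 mM F6P (TEA pH 8.0, 45 min, RT). Compounds titrated; activity normalized to no-enzyme and full-enzyme controls.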

[15] = qHTS profiling for inhibitors of Plasmodium falciparum proliferation (AID 504749; active = well fitted curve in the direction sought with a large enough effect; an effect the other way counts as inactive or inconclusive;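 also: 0% = DMSO vehicle and full inhibition = artemisinin control; nearly all actives have a fitted effect of over 60% in size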); details: P. falciparum in erythrocytes, SYBR Green DNA, 72 h, at 28.7 µM (top of the series)
Procedure, shortened: (§1)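 SYBR Green fluorescence of parasite DNA, read after lysis and overnight dark incubation, measured growth over 72 h in erythrocyte culture at 0.3% parasitemia and 2.5% hematocrit. Data normalised to DMSO and 0.29 uM artemisinin, with plate-drift correction.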

[16] = test system: CP203; experiment: as above; details: P. falciparum in erythrocytes, SYBR Green DNA, 72 h; series mostly up to 28.7 µM
Procedure, shortened: as §1

[17] = test system: DFO2036; experiment: as above; details: P. falciparum in erythrocytes, SYBR Green DNA, 72 h; series mostly up to 28.7 µM
Procedure, shortened: as §1

[18] = test system: W2; experiment: as above; details: P. falciparum in erythrocytes, SYBR Green DNA, 72 h; series mostly up to 28.7 µM
Procedure, shortened: as §1

[19] = molecular target: Cytochrome P450 3A4 (Homo sapiens) (UniProt P08684); experiment: qHTS Assay for Inhibitors and Substrates of Cytochrome P450 3A4 (AID 884; active = well fitted curve in the direction sought with a large enough effect; an effect the other way counts as inactive or inconclusive; also: potency is read from the fitted curve at half-maximal effect; nearly all actives have a fitted effect of over 50% in size); details: recombinant CYP3A4, Luciferin-PPXE luminescence; series mostly up to 57.1 µM
Procedure, shortened: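 Luminescent readout of luciferin produced by CYP3A4 (20 nM) dealkylation of Luciferin-PPXE, 25 uM (its KM). NADPH-driven reaction ran 60 min at RT after 10 min compound preincubation; data scaled to 57 uM ketoconazole as 100% inhibition.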

c1ccc([P+](CC[P+](c2ccccc2)(c2ccccc2)c2ccccc2)(c2ccccc2)c2ccccc2)cc1
inactive: Potency [1] > 11.4 µM | activity change, negative = inhibition [2] 1.2% | Potency [3] | activity, negative = inhibition [4] 7.49% | Potency [5] > 46 µM | Potency [6] > 9.22 µM | Potency [7] | Potency [8]

Cc1cccc(C)c1NC(=O)Nc1ccc(S(N)(=O)=O)cc1
inactive: Potency [1] > 11.4 µM | activity change, negative = inhibition [2] 3.48% | activity change, negative = inhibition [3] -10.8% [at 2.29 µM] | activity change, negative = inhibition [9] 11% | Potency [5] > 46 µM | Potency [6] > 9.22 µM | Potency [7] | Potency [8] | activation [10] 13.8%

CC(C)(C)c1ccc(NS(=O)(=O)c2ccc(N)cc2)cc1
active: Potency [3] 3.16 µM | Potency [12] 0.398 µM
inactive: Potency [1] > 11.4 µM | activity change, negative = inhibition [2] 3% | activity change, negative = inhibition [9] -2.46% | Potency [5] > 46 µM | Potency [6] > 9.22 µM | Potency [7] | Potency [8] | Potency [11]

Sc1ccc2ccccc2c1CNCc1ccccc1
inactive: Potency [1] > 11.4 µM | activity change, negative = inhibition [2] 12.3% | activity change, negative = inhibition [9] -0.525% | Potency [5] > 46 µM | Potency [6] > 9.22 µM | Potency [7] | Potency [8]
active: Potency [3] 1.26 µM | Potency [13] 1.26 µM

CC(=O)Nc1ccc2c(c1)C(=Nc1ccc(C(=O)O)cc1)c1ccccc1-2
inactive: Potency [1] > 11.4 µM | activity change, negative = inhibition [2] 2.47% | activity change, negative = inhibition [9] 27.4% | Potency [5] > 46 µM | Potency [6] > 9.22 µM | Potency [8]
active: Potency [3] 0.316 µM

CC1(C)[C@@H]2CC[C@]1(C)[C@@H](OC(=O)CSC#N)C2
inactive: Potency [1] > 11.4 µM | activity change, negative = inhibition [2] -4% | activity change, negative = inhibition [3] -18.3% [at 2.29 µM] | activity change, negative = inhibition [9] 18.3% | Potency [7] | Potency [8] | activation [10] -0.299% | outcome [14] | activity, negative = inhibition ([15]; parasite line A) -6.1% | activity, negative = inhibition ([15]; parasite line B) -5.42% | Potency [16] | Potency [17] | Potency [18]

Cc1nc2cnc(N3CCNCC3)nc2n(-c2ccccc2)c1=O
inactive: Potency [1] > 11.4 µM | activity change, negative = inhibition [2] -4.43% | activity change, negative = inhibition [9] 1.83% | Potency [5] > 9.22 µM | Potency [6] > 46 µM | Potency [7] | Potency [8] | Potency [11]
active: Potency [3] 10 µM

c1ccc2c(c1)-c1nc3ccccc3cc1[C@H]2N1CCOCC1
inactive: Potency [1] > 11.4 µM | activity change, negative = inhibition [2] -6.79% | activity change, negative = inhibition [9] -6.28% | Potency [5] > 46 µM | Potency [6] > 9.22 µM | Potency [7] | Potency [8] | Potency [11]
active: Potency [3] 1.26 µM | Potency [19] 2.51 µM
